Test results from ChEMBL document CHEMBL4513216, “Probing the Open Global Health Chemical Diversity Library for Multistage-Active Starting Points for Next-Generation Antimalarials” (ACS Infect Dis, 2020).
About 8,600 (12%) of roughly 69,000 compounds showed an effect of 50% or more. Only a selection was taken, and strong results are over-represented in it overall.

These compounds were tested on Plasmodium berghei (assay: Screen against P. berghei liver stage (PbLuc), transformed with Luciferase, at 10uM). Conditions: tested at 10 uM.
Type: functional, HepG2
COCC(=O)N1CC[C@]2(O)CCN(Cc3ccsc3)C[C@@H]2C1 was tested, and the INHIBITION was 10.5%. COc1ccc(-c2nccn2C[C@@H]2CCCN3CCCC[C@H]23)cc1 gave an INHIBITION of 65.3%. COc1nccnc1N1CCC2(CC1)C(=O)N(C)c1ccccc12 gave an INHIBITION of -55%. Compound Cc1ccc(N2C[C@H](C)[C@]3(CCN(c4cccnc4)C3=O)C2)nn1 has an INHIBITION of 38.5%. For O=C(CCc1ccncc1)NCc1csc(Br)c1, the INHIBITION was -6.14%. CC(C)c1ccc(N2CCc3onc(-c4ccc(F)c(F)c4)c3C2)nn1 gave an INHIBITION of 40.3%. O=C1[C@@H]2CN(Cc3cc4ccccc4o3)C[C@]2(C(=O)O)CN1CC1CC1 was tested, and the INHIBITION was 79.8%. Work on OC1(CN2CCCCC2)CCN(c2cccc(C(F)(F)F)n2)C1 (stereo not given) yielded an INHIBITION of 46.7%. In the case of CCCC1c2cccn2CCN1C(=O)c1cc(CC)no1 (stereo not given), the INHIBITION is reported as 44.1%. Work on O=C(c1ccc(Cl)o1)N1CCCC(c2cc(C(F)(F)F)[nH]n2)C1 (stereo not given) yielded an INHIBITION of 63.4%. COc1cc(CNC(=O)COC2CCCC2)ccc1O was tested, and the INHIBITION was 9.06%. Cc1ocnc1CNC(=O)Nc1ccc(N2CCOC(C)C2)cc1 (stereo not given) showed an INHIBITION of 25.8%. COCCCN1CCc2cncnc2C1 gave an INHIBITION of 40.3%. With CCC(CC)S(=O)(=O)NC(=O)c1ccc2c(c1)ncn2C the INHIBITION was 5.11%. With Fc1ccc(CNCc2nnc3n2CC(C(F)(F)F)CC3)cc1 (stereo not given) the INHIBITION was 63%. Work on CN(C)CC1CN(CCOc2cccc(C#N)c2)CCO1 (stereo not given) yielded an INHIBITION of 41.4%. FC(F)(F)C1CCc2nnc(CNCc3cccs3)n2C1 (stereo not given) was tested, and the INHIBITION was 26%. In the case of O=C(c1cscn1)N1CCn2cnc(COCC3CC3)c2C1, the INHIBITION is reported as -6.23%. In the case of Cc1cnn(CC2CCCN2CC(=O)NC2CCN(C3CC3)CC2)c1 (stereo not given), the INHIBITION is reported as -42.3%. CCOc1cc(CN(C)CCC#N)ccc1OC(F)F showed an INHIBITION of 64.1%. Work on Cc1cc(C)c(CNC(=O)N(C)Cc2ccoc2)c(=O)[nH]1 yielded an INHIBITION of 26.5%. Cc1cc(CCC(=O)N(C)C)nc(C2CCCCN2)n1 (stereo not given) was tested, and the INHIBITION was 26.3%. Cc1csc2cc(C(=O)NC3CCCC3)cnc12 showed an INHIBITION of -76.5%. Cc1csc(CN(C)C(=O)c2cccc(CCC(C)(C)O)c2)n1 was tested, and the INHIBITION was 34.9%. With COc1ccc(-c2noc(CN3CCN(c4cnccn4)CC3)n2)cc1 the INHIBITION was 47%. With c1ccc(CN2CCc3c(CNc4nccs4)n[nH]c3C2)nc1 the INHIBITION was 34.4%. Cn1cc(C(=O)NCC2CCN(C(=O)NC3CCCCC3)CC2)cn1 was tested, and the INHIBITION was -3.7%. Compound Cc1cn2c(n1)CCC(NS(=O)(=O)c1sc(C)nc1C)C2 (stereo not given) has an INHIBITION of 21.5%. Compound Cc1ccnc(C2CCN(C(=O)CCn3ncc4ccccc43)C2)n1 (stereo not given) has an INHIBITION of 5.11%. CC(NCCCN1CCCC1=O)c1ccc(F)cc1N(C)C (stereo not given) was tested, and the INHIBITION was -2.75%. Cc1cc(C)n(CC2CCCCN2CC(=O)Nc2nccs2)n1 (stereo not given) gave an INHIBITION of 77.6%. Work on Cc1noc(CCCC(=O)N(CCC(=O)O)Cc2ccc(F)c(F)c2)n1 yielded an INHIBITION of -13%. With Cc1ccc(C(=O)NCCNCC2CNc3ccnn3C2)cc1F (stereo not given) the INHIBITION was 59.3%. For Cc1cccc(CN2CCC3(CCN(c4ncccn4)C3)C2=O)c1 (stereo not given), the INHIBITION was -23.3%. In the case of Cc1ccc([C@@]2(O)CC[C@@H]3CN(S(=O)(=O)c4cn(C)nc4C)C[C@@H]32)cc1, the INHIBITION is reported as 32.8%. Cc1c[nH]nc1C1CCCN1Cc1nccn1C (stereo not given) gave an INHIBITION of 18.4%. Compound CCc1nc(CCn2ccc3nc(OC)c(C#N)cc3c2=O)no1 has an INHIBITION of 32.3%. O=C(Cn1cnnn1)NCC1(O)CCCc2ccccc21 (stereo not given) showed an INHIBITION of 64.7%. CCOc1ncccc1NC(=O)N1CCN(Cc2ccncc2)CC1 gave an INHIBITION of 18.75%. In the case of COc1ccccc1N1CCC(CNCc2cccc(OC)c2OC)C1 (stereo not given), the INHIBITION is reported as 59.4%. COCCn1ccc2cc(C(=O)N3CCN(S(C)(=O)=O)CC3)ccc21 gave an INHIBITION of -0.448%. With CC(NCCN1CCC(N(C)C)CC1)c1ccc(F)cc1N(C)C (stereo not given) the INHIBITION was 40.6%. Cc1nc(CCNC(=O)NCc2cccc(N(C)C)n2)cs1 gave an INHIBITION of -24.3%. CCNC(=O)[C@@H]1C[C@H](N)CN1Cc1ccc(Sc2ccc(C)cc2)o1 showed an INHIBITION of 67.5%. Compound CC(C)(C)NC(=O)c1nn(C2CCS(=O)(=O)C2)c2c1CCCC2 (stereo not given) has an INHIBITION of 28.4%. For CCN1C[C@H]2[C@@H](C1)N(S(=O)(=O)c1cccnc1)CC[C@H]2OC, the INHIBITION was 59.1%. In the case of Cn1c2c(ccc1=O)CC(NS(C)(=O)=O)CC2 (stereo not given), the INHIBITION is reported as 45.5%. In the case of COc1cccc(OCCNS(=O)(=O)Cc2ccccc2)c1, the INHIBITION is reported as 10.7%. Compound Cc1nc(C2CCCN2C(=O)CCc2ccccc2)ncc1C(N)=O (stereo not given) has an INHIBITION of 18.3%. For c1ccc(CNC[C@H]2COCc3nc4cccnc4n32)cc1, the INHIBITION was 54.7%. In the case of CCC(C)NC(=O)c1snnc1-c1ccc(OC)cc1 (stereo not given), the INHIBITION is reported as 74%. For Cc1cc(C2CCCN(C(=O)Cc3csc(C(C)C)n3)C2)n[nH]1 (stereo not given), the INHIBITION was -23.8%. CC(C)CSCCN1CCN(S(C)(=O)=O)CC1 showed an INHIBITION of 45.3%. Work on CN(C(=O)CCN1CCCC1=O)c1cc(C#N)c2ccccc2n1 yielded an INHIBITION of 31.2%. CC(C)CN1CC(O)CN(S(=O)(=O)c2ccc(F)cc2)CC1=O (stereo not given) showed an INHIBITION of 34.3%.
